# According to PMC8384837, “Expanding the binding specificity for RNA recognition by a PUF domain”:
# Molecular target: PUM1 PUF domain R3-LYR (Homo sapiens, UniProt Q14671 828-1176, C935L;R936Y;Q939R)
# Experiment: yeast three-hybrid, YBZ-1, SC-Leu-His + 0.5 mM 3-AT, 4 days
# Details: tags: N-Gal4 AD-HA kept; label: inside an RPR1-promoter hybrid RNA with tandem MS2 sites; ssRNA
# How it was run: (§1)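 Matching RNA elements and Pumilio-1 PUF domain libraries, randomized at the three base-contacting residues of every repeat, were co-expressed from a centromeric plasmid in strain YBZ-1 (LexA–MS2 coat fusion, HIS3 reporter). The repeat regions were PCR-amplified and Illumina-sequenced from cells grown four days on SC-Leu (input) or SC-Leu-His + 0.5 mM 3-AT (selection). The interaction score is the log change in variant frequency from input to selection. It is computed in log2, with a pseudocount of 1 for absent variants.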
row,Sequence,binding signal
1,GGCUAGAACUAGUGGAUCCCCCGGCGCCCGGCGGCUCGAGCCCGGGUAAGUGUAAGUAGUCUGCAUGCCGCCGGGCGCCAUGCCUGCAGGUCGACUCUAGAAAACAUG,5.31 log2 enrichment (interaction score)
2,GGCUAGAACUAGUGGAUCCCCCGGCGCCCGGCGGCUCGAGCCCGGGUAAGUGUAAAUAGUCUGCAUGCCGCCGGGCGCCAUGCCUGCAGGUCGACUCUAGAAAACAUG,4.29 log2 enrichment (interaction score)
3,GGCUAGAACUAGUGGAUCCCCCGGCGCCCGGCGGCUCGAGCCCGGGUAAGUGUAAUUAGUCUGCAUGCCGCCGGGCGCCAUGCCUGCAGGUCGACUCUAGAAAACAUG,4.25 log2 enrichment (interaction score)

# Molecular target: PUM1 PUF domain R5-PRK (Homo sapiens, UniProt Q14671 828-1176, C1007P;Q1011K)
# Experiment: as above
# Details: tags: N-Gal4 AD-HA kept; label: inside an RPR1-promoter hybrid RNA with tandem MS2 sites; ssRNA
# How it was run: as §1
# Chain of PUM1 PUF domain R5-PRK (Q14671 828-1176 C1007P/Q1011K): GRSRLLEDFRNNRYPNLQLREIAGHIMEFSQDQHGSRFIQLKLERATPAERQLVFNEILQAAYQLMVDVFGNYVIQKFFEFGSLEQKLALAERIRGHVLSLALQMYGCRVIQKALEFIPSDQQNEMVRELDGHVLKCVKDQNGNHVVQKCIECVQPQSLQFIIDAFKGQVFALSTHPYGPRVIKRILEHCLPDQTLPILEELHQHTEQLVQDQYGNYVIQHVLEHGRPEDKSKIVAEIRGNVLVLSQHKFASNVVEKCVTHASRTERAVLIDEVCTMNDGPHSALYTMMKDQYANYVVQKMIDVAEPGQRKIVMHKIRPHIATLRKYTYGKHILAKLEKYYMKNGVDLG
row,Sequence,binding signal
1,GGCUAGAACUAGUGGAUCCCCCGGCGCCCGGCGGCUCGAGCCCGGGUAAGUGUGAAUAGUCUGCAUGCCGCCGGGCGCCAUGCCUGCAGGUCGACUCUAGAAAACAUG,3.87 log2 enrichment (interaction score)
2,GGCUAGAACUAGUGGAUCCCCCGGCGCCCGGCGGCUCGAGCCCGGGUAAGUGUAAAUAGUCUGCAUGCCGCCGGGCGCCAUGCCUGCAGGUCGACUCUAGAAAACAUG,2.27 log2 enrichment (interaction score)
3,GGCUAGAACUAGUGGAUCCCCCGGCGCCCGGCGGCUCGAGCCCGGGUAAGUGUCAAUAGUCUGCAUGCCGCCGGGCGCCAUGCCUGCAGGUCGACUCUAGAAAACAUG,2.13 log2 enrichment (interaction score)
4,GGCUAGAACUAGUGGAUCCCCCGGCGCCCGGCGGCUCGAGCCCGGGUAAGUGUUAAUAGUCUGCAUGCCGCCGGGCGCCAUGCCUGCAGGUCGACUCUAGAAAACAUG,4.06 log2 enrichment (interaction score)

# Molecular target: PUM1 PUF domain R1-RGN (Homo sapiens, UniProt Q14671 828-1176, S863R;R864G;Q867N)
# Experiment: as above
# Details: tags: N-Gal4 AD-HA kept; label: inside an RPR1-promoter hybrid RNA with tandem MS2 sites; ssRNA
# How it was run: as §1
row,Sequence,binding signal
1,GGCUAGAACUAGUGGAUCCCCCGGCGCCCGGCGGCUCGAGCCCGGGUAAGUGUAAAUUGUCUGCAUGCCGCCGGGCGCCAUGCCUGCAGGUCGACUCUAGAAAACAUG,2.37 log2 enrichment (interaction score)
2,GGCUAGAACUAGUGGAUCCCCCGGCGCCCGGCGGCUCGAGCCCGGGUAAGUGUAAAUGGUCUGCAUGCCGCCGGGCGCCAUGCCUGCAGGUCGACUCUAGAAAACAUG,0.76 log2 enrichment (interaction score)
3,GGCUAGAACUAGUGGAUCCCCCGGCGCCCGGCGGCUCGAGCCCGGGUAAGUGUAAAUCGUCUGCAUGCCGCCGGGCGCCAUGCCUGCAGGUCGACUCUAGAAAACAUG,1.85 log2 enrichment (interaction score)
